Test results reported in PubChem BioAssay (NCI).
This is part of a sample that, as a whole, favours compounds with a hit. Of some 83,000 tested, about 20% had one in any assay.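 Values shown are percent growth following 48 h exposure of cells in 96-well plates to a single concentration of compound; below 10 was considered active.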 Active and inactive are the calls of the source.

Tested on: HCT-116 colon
Assay: NCI-60 one-dose screen, 48 h (100 = growth as untreated, 0 = no growth, -100 = all killed)
Conditions: 10 µM

| SMILES | growth |
| --- | --- |
| CC(C)=CCC/C(C)=C/CC/C(C)=C/CC/C=C(\C)CC/C=C(\C)CCC(=O)Nc1ccn(C2OC(CO)C(O)C2(F)F)c(=O)n1 (configuration not stated) | 20.3% (inactive) |
| COc1ccccc1/C=N\N/C(N)=N\N=C\c1ccccc1OC | 5.25% (active) |
| Cc1cc(CCNC=O)c(C)c2c1sc1ccccc12 | 94% (inactive) |
| COc1ccc(-c2nc(-c3nc4ccc(C)cc4[nH]3)cc3c2[nH]c2ccccc23)cc1 | 19.3% (inactive) |
| Cc1ccc(/C=C2/C(=O)N(C)c3ccc(S(=O)(=O)Nc4ccc(C(C)(C)C)cc4)cc32)s1 | 55.4% (inactive) |
| c1ccc(/C(=N\Nc2ccc3ccccc3n2)c2ccccn2)cc1 | 9.03% (active) |
| NC(N)=N/N=C(\N=Nc1ccccc1)c1ccc(Cl)cc1 | 15% (inactive) |
| COc1cc(NC(=O)Nc2cnc(Nc3ccc(N4CCOCC4)cc3)nc2Oc2cccc(OC)c2)cc(OC)c1 | 32.4% (inactive) |
| COc1cc(-c2nn(-c3cccc(NC(=O)CCN4CCN(c5ccccc5)CC4)c3)cc2-c2ccncc2)ccc1Cl | 11.8% (inactive) |
| OCC1OC(n2ccc3c(NO)ncnc32)C(O)C1O (configuration not stated) | -33.1% (active) |
| CCOC(=O)C1C(C(=O)OCC)C2C(=O)C3C(C(=O)OCC)C(C(=O)OCC)C3C(=O)C12 (configuration not stated) | 104% (inactive) |
| CCCCN(CCCC)C(=O)[C@H](CC)[C@@H]1CC[C@@H](C)[C@@H]([C@H](C)[C@@H](O)[C@@H](C)C(=O)[C@H](CC)C2O[C@]3(C=CC(=O)[C@]4(CC[C@@](C)([C@H]5CC[C@](O)(CC)[C@H](C)O5)O4)O3)[C@H](C)C[C@@H]2C)O1 (some centres not stated) | 19% (inactive) |
| COc1ccc(Cl)cc1Nc1nc(C(F)(F)F)ccc1C(=O)N/N=C/c1ccc(Cl)cc1 | 21.4% (inactive) |
| CCCc1nc(C(C)(C)O)c(C(=O)O)n1Cc1ccc(-c2ccccc2-c2nn[nH]n2)cc1 | 106% (inactive) |
| O=C(COc1cccc(/C=C2\CSc3ccc(Cl)cc3C2=O)c1)c1ccc(Cl)cc1 | 42% (inactive) |
| O=C(CCl)Nc1ccc(Cc2ccc(NC(=O)CCl)cc2)cc1 | -56.8% (active) |
| O=C1CSC(=S)N1/N=C/c1ccc(Cl)s1 | 107% (inactive) |
| CCc1ccc(C2=NN(c3ccc(S(C)(=O)=O)cc3)C(=O)CC2)cc1 | 15.7% (inactive) |

Tested on: HCC-2998 colon
Assay: as above
Conditions: 10 µM

| SMILES | growth |
| --- | --- |
| O=C(N/N=C/c1ccc(Cl)cc1)c1ccccc1Nc1cccc(C(F)(F)F)c1 | 103% (inactive) |
| O=C(CSc1nccc(Nc2cccc3ccccc23)n1)c1ccc(Cl)cc1 | 101% (inactive) |
| O=C(CSc1nnc(-c2cccnc2SCc2ccccc2)o1)Nc1nc(Cl)cc(Cl)n1 | 103% (inactive) |
| Nc1nc(N)c(N)c(Nc2ccc(CCO)cc2)n1 | 106% (inactive) |
| O=C(CNc1nnc(-c2cccnc2SCc2ccccc2)s1)Nc1nc(Cl)cc(Cl)n1 | 122% (inactive) |
| CN(C)c1ccc(/C=N/NC(=O)c2ccccc2Nc2cccc(C(F)(F)F)c2)cc1 | 116% (inactive) |
| CN1C(=O)C2(Nc3cc(Cl)ccc3S2)c2cc(Cl)ccc21 (configuration not stated) | 93.5% (inactive) |
| CC(C)(C)OC(=O)N1CCc2c(sc3ncnc(N/N=C/c4cccc5ccccc45)c23)C1 | 37.1% (inactive) |
| COc1cc(CNC(=O)C2CSC3(C)c4ccccc4C(=O)N23)cc(OC)c1OC (configuration not stated) | 95.5% (inactive) |
| c1ccc(CSc2ncccc2-c2nnc(SCCN3CCOCC3)o2)cc1 | 116% (inactive) |
| CC[N+](CC)=c1ccc2nc3c(cc(NCc4ccccc4)c4ccccc43)oc-2c1 | -94.8% (active) |
| N#CC1=CC2CN(Cc3ccccc3)C1C1C(=O)N(c3ccccc3)C(=O)C21 (configuration not stated) | 92.1% (inactive) |
| COc1ccc(-c2nn(-c3cccc(Cl)c3)cc2-c2nc(N)[nH]c(=O)c2C#N)cc1 | 80.9% (inactive) |
| COc1cc2cc(Oc3ccc(NC(=O)Nc4ccc(Cl)c(C(F)(F)F)c4)cc3)c(C)nc2cc1OC | -13.1% (active) |
| COc1cc2cc(Oc3ccc(NC(=O)Nc4ccc(Cl)c(Cl)c4)cc3)c(C)nc2cc1OC | 37.6% (inactive) |
| COc1cc(-c2nn(-c3cccc(NC(=O)NCCNS(=O)(=O)c4ccc(Cl)cc4)c3)cc2-c2ccncc2)ccc1Cl | -9.49% (active) |
| O=C(N/N=C/c1c(Cl)cccc1Cl)c1ccccc1Nc1cccc(C(F)(F)F)c1 | 117% (inactive) |
| CC(=O)Nc1ccc(CC[C@H]2CCC/C=C/[C@@H]3C[C@H](O)C[C@H]3[C@H](O)/C=C/C(=O)O2)cc1 | 2.85% (active) |
| Cc1cc(Cl)ccc1Nc1nc(C(F)(F)F)ccc1C(=O)N/N=C/c1c(Cl)cccc1Cl | 19.5% (inactive) |
| CCOC(=O)CC(S(=O)(=O)c1ccccc1)S(=O)(=O)c1ccccc1 | 109% (inactive) |

| SMILES | growth |
| --- | --- |
| Cc1cc(Cl)ccc1Nc1nc(C(F)(F)F)ccc1C(=O)N/N=C/c1cccc(O)c1 | 31.9% (inactive) |
| CC(C)=CCC/C(C)=C/CC/C(C)=C/CC/C=C(\C)CC/C=C(\C)CCC(=O)Nc1ccn(C2OC(CO)C(O)C2(F)F)c(=O)n1 (configuration not stated) | 82.4% (inactive) |
| COc1ccccc1/C=N\N/C(N)=N\N=C\c1ccccc1OC | 5.64% (active) |
| Cc1cc(CCNC=O)c(C)c2c1sc1ccccc12 | 104% (inactive) |
| COc1ccc(-c2nc(-c3nc4ccc(C)cc4[nH]3)cc3c2[nH]c2ccccc23)cc1 | 48.9% (inactive) |
| Cc1ccc(/C=C2/C(=O)N(C)c3ccc(S(=O)(=O)Nc4ccc(C(C)(C)C)cc4)cc32)s1 | 87.8% (inactive) |
| c1ccc(/C(=N\Nc2ccc3ccccc3n2)c2ccccn2)cc1 | 45.5% (inactive) |
| NC(N)=N/N=C(\N=Nc1ccccc1)c1ccc(Cl)cc1 | 11% (inactive) |
| COc1cc(NC(=O)Nc2cnc(Nc3ccc(N4CCOCC4)cc3)nc2Oc2cccc(OC)c2)cc(OC)c1 | 45.4% (inactive) |
| COc1cc(-c2nn(-c3cccc(NC(=O)CCN4CCN(c5ccccc5)CC4)c3)cc2-c2ccncc2)ccc1Cl | 28.5% (inactive) |
| OCC1OC(n2ccc3c(NO)ncnc32)C(O)C1O (configuration not stated) | -38.7% (active) |
| CCOC(=O)C1C(C(=O)OCC)C2C(=O)C3C(C(=O)OCC)C(C(=O)OCC)C3C(=O)C12 (configuration not stated) | 107% (inactive) |
| CCCCN(CCCC)C(=O)[C@H](CC)[C@@H]1CC[C@@H](C)[C@@H]([C@H](C)[C@@H](O)[C@@H](C)C(=O)[C@H](CC)C2O[C@]3(C=CC(=O)[C@]4(CC[C@@](C)([C@H]5CC[C@](O)(CC)[C@H](C)O5)O4)O3)[C@H](C)C[C@@H]2C)O1 (some centres not stated) | 39% (inactive) |
| COc1ccc(Cl)cc1Nc1nc(C(F)(F)F)ccc1C(=O)N/N=C/c1ccc(Cl)cc1 | 59.4% (inactive) |
| CCCc1nc(C(C)(C)O)c(C(=O)O)n1Cc1ccc(-c2ccccc2-c2nn[nH]n2)cc1 | 110% (inactive) |
| O=C(COc1cccc(/C=C2\CSc3ccc(Cl)cc3C2=O)c1)c1ccc(Cl)cc1 | 32.9% (inactive) |
| O=C(CCl)Nc1ccc(Cc2ccc(NC(=O)CCl)cc2)cc1 | -14.9% (active) |
| O=C1CSC(=S)N1/N=C/c1ccc(Cl)s1 | 99.8% (inactive) |
| CCc1ccc(C2=NN(c3ccc(S(C)(=O)=O)cc3)C(=O)CC2)cc1 | 46.6% (inactive) |
